Reference: the OligoGym collection

These sequences were tested against CCL13 (assay: pooled miR-30 sensor sort-seq; sequence = guide strand). Settings: shRNA.
For TAAATGTGAAGCAGCAAGTAGA, the sensor-assay potency score (higher = more potent) was -1.06.
TGCAAGGAGATCTTCTTACTGC was tested, and the sensor-assay potency score (higher = more potent) was -0.0125.
Work on TAACACATAGTACATTTTGAAT yielded a sensor-assay potency score (higher = more potent) of -1.62.

Each sequence was assayed against CCL23 in the same assay as above. Settings: shRNA.
TCATGAACTCTGTCTCTGCATC was tested, and the sensor-assay potency score (higher = more potent) was -0.664.
TGAACTCTGTCTCTGCATCTTT was tested, and the sensor-assay potency score (higher = more potent) was -0.137.
In the case of TCTCACGCAAACCTGAACTTGC, the sensor-assay potency score (higher = more potent) is reported as -0.191.
AGTAGCATGGAATCTGTCCAGA was tested, and the sensor-assay potency score (higher = more potent) was -1.79.
TCTGCATCTTTTGTGACCCGGG showed a sensor-assay potency score (higher = more potent) of -0.271.
Sequence TTTGACATCATGAACTCTGTCT has a sensor-assay potency score (higher = more potent) of 0.483.
For TTGGAGCACTCGCTGTTCGTTT, the sensor-assay potency score (higher = more potent) was -0.72.
TGAACTTGCTTATCACTGGGGT gave a sensor-assay potency score (higher = more potent) of 0.574.
In the case of TCCAAGGGCAGTAACAAGCATG, the sensor-assay potency score (higher = more potent) is reported as -1.61.
TCTGTCTCTGCATCTTTTGTGA gave a sensor-assay potency score (higher = more potent) of -0.455.
Sequence TAGTAGCATGGAATCTGTCCAG has a sensor-assay potency score (higher = more potent) of -0.782.
TTCAAAGTAACTCTCCAGGAGT gave a sensor-assay potency score (higher = more potent) of -0.524.

These sequences were tested against CCL26 in the same assay as above. Settings: shRNA.
In the case of TTGGTAGTGAATATCACAGCCC, the sensor-assay potency score (higher = more potent) is reported as -0.403.
In the case of TAGCTTCGCACCCAGGTCCAGG, the sensor-assay potency score (higher = more potent) is reported as -1.45.
In the case of TAGTGAATATCACAGCCCGCTG, the sensor-assay potency score (higher = more potent) is reported as -1.27.
In the case of TTGGATATGTCACTCCCACGTG, the sensor-assay potency score (higher = more potent) is reported as -0.51.
With TGGATGGGTACAGACTTTCTTG the sensor-assay potency score (higher = more potent) was -1.49.
For TATTGGAAGCAGCAGGTCTTGG, the sensor-assay potency score (higher = more potent) was -1.48.
TTTTGGTAGTGAATATCACAGC showed a sensor-assay potency score (higher = more potent) of -0.793.
With TTCTTGCCTCTTTTGGTAGTGA the sensor-assay potency score (higher = more potent) was -0.89.
Work on TTGTGGCTGTATTGGAAGCAGC yielded a sensor-assay potency score (higher = more potent) of -1.27.
TCTTTTGGTAGTGAATATCACA gave a sensor-assay potency score (higher = more potent) of -1.4.

The sequences below were run against CCL28 in the same assay as above. Settings: shRNA.
In the case of TTTCTTGGCAGCTTGCACTTTC, the sensor-assay potency score (higher = more potent) is reported as 0.0736.
In the case of TGCACTTTCATCCACTGCTTAA, the sensor-assay potency score (higher = more potent) is reported as -1.51.
With TTGCCATGGTGTTTCTTCCTGT the sensor-assay potency score (higher = more potent) was -0.322.
For TGATGTGAAACCTCCGTGCAAC, the sensor-assay potency score (higher = more potent) was -1.14.
With TTAACAGTATGGTTGTGCGGGC the sensor-assay potency score (higher = more potent) was -0.737.
ATATGATGTGAAACCTCCGTGC showed a sensor-assay potency score (higher = more potent) of -0.448.
Work on ACACATATTCACTCTTTCCAGG yielded a sensor-assay potency score (higher = more potent) of -1.19.
AATATGATGTGAAACCTCCGTG showed a sensor-assay potency score (higher = more potent) of 0.282.
Sequence TCCTGTGGCAAACATTTCCTTT has a sensor-assay potency score (higher = more potent) of -1.54.
Work on TTGCACTTTCATCCACTGCTTA yielded a sensor-assay potency score (higher = more potent) of -0.197.
TTCTTCTGCGCTTGACATGAAG showed a sensor-assay potency score (higher = more potent) of -1.32.
TTTTCTTGGCAGCTTGCACTTT gave a sensor-assay potency score (higher = more potent) of -0.496.

These sequences were tested against CCNA1 in the same assay as above. Settings: shRNA.
With TGAGTATCTGACAAGCATCGGG the sensor-assay potency score (higher = more potent) was 0.0337.
Sequence TTAGCCAGGTTCTCAGTCCTGA has a sensor-assay potency score (higher = more potent) of -0.236.
With TTGTAAACAACATTAGTTGATC the sensor-assay potency score (higher = more potent) was -0.494.
